Legend:
Settings in all cases: concentration: 1 μM, replicates: in singlicate; n = 1
ERK5 = system: T1, ERK5
T1 construct: gene MAPK7

ERK8 = system: T2, ERK8
T2 construct: gene MAPK15

ERN1 = system: ERN1
FAK = system: T3, FAK
T3 construct: gene PTK2

FER = system: FER
FES = system: FES
FGFR1 = system: FGFR1
FGFR2 = system: FGFR2
FGFR3 = system: FGFR3
FGFR4 = system: FGFR4
FGR = system: FGR
FLT1 = system: FLT1
FLT3-autoinhibited = system: FLT3-autoinhibited
FLT3 = system: FLT3
FLT4 = system: FLT4
FRK = system: FRK
FYN = system: FYN
GAK = system: GAK
GCN2(Kin.Dom.2,S808G) = system: T4, GCN2(Kin.Dom.2,S808G)
T4 construct: gene EIF2AK4

GRK1 = system: GRK1
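Also: KINOMEscan kinase panel screen.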

Row | SMILES | %Inh (ERK5) | %Inh (ERK8) | %Inh (ERN1) | %Inh (FAK) | %Inh (FER) | %Inh (FES) | %Inh (FGFR1) | %Inh (FGFR2) | %Inh (FGFR3) | %Inh (FGFR4) | %Inh (FGR) | %Inh (FLT1) | %Inh (FLT3-autoinhibited) | %Inh (FLT3) | %Inh (FLT4) | %Inh (FRK) | %Inh (FYN) | %Inh (GAK) | %Inh (GCN2(Kin.Dom.2,S808G)) | %Inh (GRK1)
1 | CCC(=O)c1c(-c2ccccc2)c2cc(Cl)ccc2c(=O)n1Cc1ccc(C(=O)O)cc1 | 0% | 0% | 0% | 0% | 0% | 5% | 0% | 0% | 0% | 0% | 0% | 0% | 4% | 0% | 0% | 0% | 0% | 0% | 12% | 0%
2 | Cc1cccc(-c2cc(-c3c[nH]nc3-c3ccccn3)ccn2)c1 [GW679395] | 0% | 0% | 0% | 0% | 4% | 0% | 0% | 0% | 0% | 4% | 36% | 13% | 0% | 0% | 0% | 15% | 16% | 82% | 0% | 3%
3 | O=C(Nc1n[nH]c2cc(-c3ccccc3F)ccc12)C1CC1 [SB-733371] | 16% | 43% | 0% | 0% | 0% | 1% | 1% | 0% | 0% | 0% | 14% | 29% | 0% | 38% | 0% | 0% | 0% | 0% | 0% | 12%
4 | COc1cc2ncn(-c3cc(OCc4ccncc4Br)c(C(N)=O)s3)c2cc1OC [GW854278] | 0% | 0% | 24% | 0% | 2% | 0% | 43% | 16% | 29% | 7% | 20% | 0% | 22% | 26% | 68% | 8% | 0% | 58% | 0% | 0%
5 | CCC(=O)c1c(-c2ccccc2)c2cc(Cl)ccc2c(=O)n1Cc1cc(S(C)(=O)=O)n(CC(N)=O)n1 | 0% | 0% | 0% | 0% | 0% | 0% | 6% | 9% | 2% | 0% | 0% | 0% | 0% | 0% | 0% | 0% | 0% | 0% | 0% | 24%
6 | COc1cc2nccc(Nc3ccc(OCc4ccc(NC(C)=O)cc4)cc3)c2cc1OC.Cl [GW440135] | 0% | 25% | 0% | 0% | 4% | 8% | 4% | 47% | 26% | 0% | 29% | 83% | 0% | 73% | 92.4% | 7% | 1% | 7% | 4% | 22%
7 | CCCC(=O)Nc1n[nH]c2ncc(-c3cccc4ccccc34)cc12 [SB-642057] | 0% | 0% | 0% | 8% | 3% | 0% | 0% | 0% | 0% | 19% | 10% | 10% | 5% | 0% | 1% | 0% | 42% | 0% | 0% | 0%
8 | CN1C(=O)C(Nc2ccccc2)=C(c2ccccc2)C1=O [SB-300079] | 0% | 2% | 17% | 0% | 0% | 0% | 0% | 0% | 0% | 0% | 0% | 0% | 0% | 0% | 0% | 0% | 0% | 0% | 6% | 26%
9 | COc1ccc(CNC(=O)NC2CCN(c3ccnc(Nc4ccc(F)cc4)n3)C2)cc1 (stereo not drawn) [GSK1379706] | 0% | 0% | 0% | 4% | 25% | 0% | 0% | 15% | 22% | 15% | 19% | 21% | 0% | 16% | 0% | 14% | 20% | 19% | 4% | 5%
10 | COC(=O)c1c(-c2ccccc2)c2cc(Br)ccc2c(=O)n1Cc1ccc(NC(=O)CCC(=O)O)cc1 | 13% | 0% | 20% | 0% | 0% | 9% | 0% | 0% | 0% | 0% | 8% | 0% | 0% | 6% | 9% | 8% | 0% | 0% | 0% | 0%
11 | Cc1cccc(-c2nc(Nc3ccc4c(cnn4C)c3)c3ccccc3n2)n1 [GW876731] | 1% | 0% | 29% | 11% | 9% | 4% | 0% | 21% | 4% | 0% | 0% | 0% | 0% | 9% | 0% | 13% | 9% | 19% | 12% | 1%
12 | O=c1cc(N2CCOCC2)nc2n(Cc3ccc(F)c(Cl)c3)ccn12 [GSK2297099] | 2% | 0% | 0% | 0% | 0% | 0% | 0% | 0% | 0% | 0% | 25% | 10% | 2% | 0% | 0% | 0% | 56% | 1% | 2% | 0%
13 | FC(F)(F)c1ccc(-c2ncn(CCCN3CCOCC3)c2-c2ccncc2)cc1 [SB-217780] | 0% | 1% | 26% | 1% | 9% | 4% | 90% | 0% | 6% | 1% | 11% | 22% | 23% | 14% | 2% | 12% | 10% | 0% | 8% | 12%
14 | CCc1ccc(-c2ccc3c(c2)-c2nn(C)cc2S(=O)(=O)N3C)cc1 | 5% | 36% | 0% | 5% | 6% | 0% | 16% | 0% | 0% | 0% | 0% | 0% | 0% | 30% | 0% | 0% | 5% | 0% | 9% | 12%
15 | Nc1n[nH]c2nnc(-c3ccccc3)c(-c3ccccc3)c12 [GW554060] | 0% | 50% | 7% | 0% | 21% | 0% | 4% | 25% | 32% | 1% | 7% | 20% | 0% | 8% | 0% | 5% | 2% | 1% | 8% | 0%
16 | COc1ccc(-c2cc3c(C)nc(N)nc3n([C@H]3CC[C@H](O)CC3)c2=O)cn1 | 0% | 0% | 0% | 0% | 0% | 0% | 0% | 0% | 0% | 0% | 0% | 0% | 0% | 0% | 0% | 0% | 0% | 0% | 0% | 0%
17 | OCCCNc1nccc(-c2c(-c3cccc(C(F)(F)F)c3)nn3cc(C(F)(F)F)ccc23)n1 [GW630813] | 0% | 0% | 0% | 0% | 8% | 0% | 0% | 0% | 0% | 0% | 16% | 24% | 0% | 0% | 12% | 0% | 0% | 8% | 0% | 100%
18 | CN(C)c1cc(-c2ccc3c(N)n[nH]c3c2)nc(N)n1 [GSK2219329] | 0% | 0% | 0% | 0% | 16% | 0% | 0% | 2% | 7% | 0% | 19% | 20% | 0% | 0% | 19% | 0% | 11% | 0% | 0% | 0%
19 | COc1cccc(-n2cnc3c(N)ncnc32)c1 [SKF-97416] | 0% | 8% | 43% | 4% | 0% | 4% | 7% | 0% | 0% | 0% | 0% | 0% | 9% | 28% | 0% | 0% | 0% | 26% | 8% | 24%
20 | CCc1nc(-c2cccc(C)c2)c(-c2ccncc2)s1 | 4% | 6% | 0% | 99.9% | 13% | 0% | 0% | 0% | 0% | 0% | 19% | 13% | 0% | 0% | 0% | 9% | 0% | 49% | 3% | 25%
21 | CCn1c(-c2ccoc2)nc2cnccc21 [SB-733887] | 0% | 0% | 0% | 0% | 20% | 0% | 0% | 0% | 0% | 20% | 10% | 9% | 65% | 0% | 10% | 0% | 47% | 0% | 0% | 0%

From article PMC5540273 (PLoS ONE, 2017)
